Data on eight molecules can be found in PubChem BioAssay (Tox21).

Values without a mark were called inactive. Results filed as inconclusive are left out. Active and inactive are the calls of the source. Unless noted, the call rests on the fitted dose curve; in most records, active means well fitted curve in the direction sought with a large enough effect in the repeat runs; inconclusive means weak or mixed curves; inactive means no such curve, though single readings can be large; an effect the other way counts as inactive or inconclusive.

Assay [1] in a line: qHTS assay to identify small molecule antagonists of the estrogen receptor alpha (ER-alpha) signaling pathway using the BG1 cell line in the presence of 0.1 nM 17-beta-estradiol - cell viability counter screen (AID 1259241). Further: nearly all actives have a fitted effect of over 40% in size. Further: potency means the concentration at half of the fitted maximal effect. The gist of the method:
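Estradiol-stimulated (0.1 nM) VM7Luc4E2 cells exposed to compounds 22 hr; viability measured by fluorescence of cleaved CellTiter-Fluor substrate after 30 min.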

Assay [2] can be described thus: qHTS assay to identify small molecule antagonists of the androgen receptor (AR) signaling pathway using the MDA cell line in the presence of 0.5 nM R1881 - cell viability counter screen (AID 1259242). Further: nearly all actives have a fitted effect of over 45% in size. The procedure, abridged: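 qHTS format. MDA-kb2 (MMTV-luc, AR/GR responsive) + cpd + 0.5 nM R1881 final, 16 hr 37C/0% CO2 → CellTiter-Fluor 30 min → fluorescence intensity.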

Assay [3] in a line: qHTS assay to identify small molecule HDAC inhibitors (AID 1259364).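 Further: wild-type HCT-116 cells with endogenous class I/II HDAC activity; top concentration of the series differs between compounds; nearly all actives have a fitted effect of over 45% in size.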 The procedure, abridged:
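Quantitative high-throughput format: overnight-seeded HCT-116 cells got compounds for 2 hr at 37C; HDAC-Glo I/II reagent added, 30 min RT, luminescence measured.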

Assay [4] can be described thus: qHTS assay to identify small molecule agonists of the sonic hedgehog signaling (Shh) pathway (AID 1259368; calls by dose curve;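 further: NIH/3T3-derived 3T3Gli1-Luc cells carrying a stable Gli1-driven firefly luciferase reporter; series mostly up to about 92 µM; nearly all actives have a fitted effect of over 15% in size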). The procedure, abridged:
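Quantitative high-throughput format using a Gli1-driven firefly luciferase reporter line derived from NIH/3T3 cells. After a 24 hr compound treatment at 37 C and 5% CO2, luminescence reported Gli1 response element activity.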
(In general: In qHTS, concentration-response curves come from the screen itself.)

Assay [5] in a line: qHTS assay to identify small molecule antagonists of the sonic hedgehog signaling (Shh) pathway (AID 1259369; calls by dose curve; further: nearly all actives have a fitted effect of over 45% in size; further: potency means the concentration at half of the fitted maximal effect). The procedure, abridged: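 Stable Gli1-Luc reporter NIH/3T3 clone; quantitative HTS in stimulated mode with conditioned medium. Luminescence measured after 24hr compound treatment at 37 C.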
Assay [6] is described as follows: qHTS assay to identify small molecule antagonists of the estrogen receptor beta (ER-beta) signaling pathway - cell viability counter screen (AID 1259382). Further: nearly all actives have a fitted effect of over 55% in size. Further: potency means the concentration at half of the fitted maximal effect. The procedure, abridged:
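Viability is scored by CellTiter-Glo luminescence (30 min, room temperature) in ER-beta-UAS-bla HEK293T wells already read for reporter fluorescence. Compound exposure lasts 16 hr at 37C alongside 1nM 17-beta-estradiol in charcoal-stripped serum medium.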

The target in assay [7] is Estrogen receptor (Homo sapiens) (UniProt P03372). Kind of assay: qHTS assay to identify small molecule agonists of the estrogen receptor alpha (ER-alpha) signaling pathway in the presence of an antagonist (AID 1259383; calls by dose curve; further: top concentration of the series differs between compounds; nearly all actives have a fitted effect of over 15% in size). The gist of the method:
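Readout was ERE-driven luciferase luminescence in VM7Luc4E2 cells, which express full-length ER-alpha endogenously. Compounds were tested at 15 concentrations for 22hr alongside 10.0nM ICI-182,780 (final concentration).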

Assay [8] has the same target. The assay is described as follows: qHTS assay to identify small molecule antagonists of the estrogen receptor alpha (ER-alpha) signaling pathway using the BG1 cell line in the presence of 0.1 nM 17-beta-estradiol (AID 1259244). Further: nearly all actives have a fitted effect of over 50% in size. Further: potency means the concentration at half of the fitted maximal effect. The gist of the method:
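Reporter is a stably transfected luciferase under four estrogen responsive elements in VM7Luc4E2 cells expressing native full-length ER-alpha; inhibition of 0.1 nM (final) 17beta-estradiol-driven signal over 22 h is read by luminescence.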

The nature of assay [9]: qHTS assay to identify small molecule HDAC inhibitors - cell viability counter screen (AID 1259365). Further: nearly all actives have a fitted effect of over 50% in size. Further: potency means the concentration at half of the fitted maximal effect. The procedure, abridged: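 After overnight seeding at 1,500 cells per well, wild-type HCT-116 cultures took up compounds in DMSO for 2hr at 37 C. Viable cell content came from luminescence with CellTiter-Glo.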
Assay [10] can be described thus: qHTS assay to identify small molecule agonists of the sonic hedgehog signaling (Shh) pathway - cell viability counter screen (AID 1259366). Further: nearly all actives have a fitted effect of over 50% in size. Further: potency means the concentration at half of the fitted maximal effect. The procedure, abridged: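 Same-well cytotoxicity read. Gli1-Luc reporter 3T3 cells; compounds 24hr, 37C/5% CO2; CellTiter-Fluor fluorescence.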
Assay [11] is described as follows: qHTS assay to identify small molecule antagonists of the sonic hedgehog signaling (Shh) pathway - cell viability counter screen (AID 1259367). Further: nearly all actives have a fitted effect of over 55% in size. Further: potency means the concentration at half of the fitted maximal effect. The gist of the method: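 Conditioned medium drove Shh signaling in 3T3 Gli1-Luc cells exposed to compounds at 37C and 5% CO2. Viability was determined from CellTiter-Fluor fluorescence, with reagent incubated 1 hr after 23 hr of treatment.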

For assay [12], the target named is Estrogen receptor beta (Homo sapiens) (UniProt Q92731). Kind of assay: qHTS assay to identify small molecule agonists of the estrogen receptor beta (ER-beta) signaling pathway (AID 1259377; active means well fitted activation curve with a large enough effect in the signal ratio in the repeat runs, not every such curve was filed as active; the % refers to the signal ratio). The gist of the method:
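Read-out: beta-lactamase FRET fluorescence. Cell line: ER-beta-UAS-bla HEK293T in 2% charcoal-stripped FBS. Exposure: 16 hr at 37C. Substrate step: 2 h at room temperature.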

Assay [13] shares this target. The assay is described as follows: qHTS assay to identify small molecule antagonists of the estrogen receptor beta (ER-beta) signaling pathway (AID 1259378; active means well fitted inhibition curve with a large enough effect in the signal ratio in the repeat runs, not every such curve was filed as active; the % refers to the signal ratio; further: potency means the concentration at half of the fitted maximal effect). The procedure, abridged: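 ER-beta-UAS-bla HEK293T (GripTite) cells in 2% charcoal-stripped FBS medium were preincubated 6 hr at 37C, dosed with compound, then stimulated with 1 nM E2 (final) for 16 hr; beta-lactamase reporter read by B/G FRET fluorescence after 2 hr substrate loading.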

Assay [14] in a line: qHTS assay to identify small molecule agonists of the androgen receptor (AR) signaling pathway in the presence of an antagonist - cell viability counter screen (AID 1259379). Further: nearly all actives have a fitted effect of over 25% in size. Further: potency means the concentration at half of the fitted maximal effect. The gist of the method: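 Nilutamide-containing (3.0uM final) MDA-kb2 cultures, 3,000 cells/well, were treated with compounds across 15 concentrations. After 16 hr at 37C with no CO2, cell viability was determined by CellTiter-Fluor fluorescence in the luciferase assay wells.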

A short description of assay [15]: qHTS assay to identify small molecule agonists or antagonists of the thyroid stimulating hormone receptor (TSHR) signaling pathway - wild type cell line counter screen (AID 1259384; calls by dose curve). The gist of the method:
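Wild-type HEK293 cells were plated 18 h at 37 C/5% CO2, pin-dosed with compound plus Ro20-1724 medium, held 30 min at room temperature, then given cAMP-d2 and anti-cAMP-cryptate; fluorescence was read after 1 h. Fifteen concentrations, triplicate.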

The target in assay [16] is Androgen receptor (Homo sapiens) (UniProt P10275). The assay is described as follows: qHTS assay to identify small molecule antagonists of the androgen receptor (AR) signaling pathway using the MDA cell line in the presence of 0.5 nM R1881 (AID 1259243). Further: potency means the concentration at half of the fitted maximal effect; nearly all actives have a fitted effect of over 50% in size. The procedure, abridged:
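Antagonist mode quantitative HTS in MDA-kb2 MMTV-luciferase cells, agonist R1881 at 0.5 nM final, 16 hr exposure at 37C and 0% CO2, luminescent detection.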

Assay [17] shares this target. Kind of assay: qHTS assay to identify small molecule agonists of the androgen receptor (AR) signaling pathway in the presence of an antagonist (AID 1259381; calls by dose curve; further: nearly all actives have a fitted effect of over 15% in size). The gist of the method: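 Reporter-gene luminescence from MDA-kb2 cells exposed 16hr at 37C (0% CO2) to 15-point compound titrations with 3.0uM final nilutamide as AR antagonist.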
Assay [18] can be described thus: qHTS assay to identify small molecule agonists of the estrogen receptor beta (ER-beta) signaling pathway - cell viability counter screen (AID 1259380). Further: nearly all actives have a fitted effect of over 30% in size. Further: potency means the concentration at half of the fitted maximal effect. The gist of the method:
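Steps: plate ER-beta-UAS-bla HEK293T cells, rest 6 hr; add compounds in DMSO; incubate 16 hr at 37C, 5% CO2; add FRET substrate 2 hr; add CellTiter-Glo, wait 30 min at room temperature; read luminescence.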

The target of assay [19] is Thyrotropin receptor (Homo sapiens) (UniProt P16473). Kind of assay: qHTS assay to identify small molecule antagonists of the thyroid stimulating hormone receptor (TSHR) signaling pathway (AID 1259385; calls by dose curve; further: nearly all actives have a fitted effect of over 20% in size; further: potency means the concentration at half of the fitted maximal effect). The procedure, abridged: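 TSHR-HEK293 cells were plated and held 18 h at 37C/5% CO2, then given compound plus Ro20-1724 and stimulated with TSH at 1.5 ng/mL final. After 30 min at room temperature, cAMP was detected with cAMP-d2/anti-cAMP-cryptate (1 h) by fluorescence.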
Chain of Thyrotropin receptor (Homo sapiens) (P16473 whole entry, looked up): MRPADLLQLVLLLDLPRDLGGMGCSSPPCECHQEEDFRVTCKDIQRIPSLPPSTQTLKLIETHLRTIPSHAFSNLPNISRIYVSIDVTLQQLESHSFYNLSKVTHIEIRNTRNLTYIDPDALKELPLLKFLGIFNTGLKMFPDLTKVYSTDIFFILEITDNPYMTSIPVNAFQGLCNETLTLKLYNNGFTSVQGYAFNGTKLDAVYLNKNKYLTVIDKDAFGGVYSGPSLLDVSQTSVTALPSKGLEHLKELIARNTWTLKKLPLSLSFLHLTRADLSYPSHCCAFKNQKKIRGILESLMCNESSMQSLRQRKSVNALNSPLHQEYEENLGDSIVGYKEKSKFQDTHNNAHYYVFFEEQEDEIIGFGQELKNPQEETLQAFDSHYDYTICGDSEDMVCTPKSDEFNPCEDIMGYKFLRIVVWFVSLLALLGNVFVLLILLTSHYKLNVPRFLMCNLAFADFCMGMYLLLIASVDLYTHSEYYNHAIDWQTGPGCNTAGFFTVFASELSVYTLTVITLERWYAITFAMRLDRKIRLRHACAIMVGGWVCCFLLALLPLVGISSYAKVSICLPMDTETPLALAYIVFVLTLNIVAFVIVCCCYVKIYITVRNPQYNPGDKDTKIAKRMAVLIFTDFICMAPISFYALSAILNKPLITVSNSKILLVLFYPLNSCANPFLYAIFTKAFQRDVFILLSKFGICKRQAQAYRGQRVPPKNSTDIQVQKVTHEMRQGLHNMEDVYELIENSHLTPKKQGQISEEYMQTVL

A short description of assay [20]: qHTS assay to identify small molecule phospholipidosis (PLD) inducers (AID 1259344; active means well fitted curve in the direction sought with a large enough effect; an effect the other way counts as inactive or inconclusive). The procedure, abridged:
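After 4 h attachment on collagen I, HepG2 cells were dosed with compound alongside LipidTOX Red, kept 24 h at 37 C, fixed, and imaged for lamellar phospholipid pits.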

Chain of Estrogen receptor beta (Homo sapiens) (Q92731 whole entry, looked up): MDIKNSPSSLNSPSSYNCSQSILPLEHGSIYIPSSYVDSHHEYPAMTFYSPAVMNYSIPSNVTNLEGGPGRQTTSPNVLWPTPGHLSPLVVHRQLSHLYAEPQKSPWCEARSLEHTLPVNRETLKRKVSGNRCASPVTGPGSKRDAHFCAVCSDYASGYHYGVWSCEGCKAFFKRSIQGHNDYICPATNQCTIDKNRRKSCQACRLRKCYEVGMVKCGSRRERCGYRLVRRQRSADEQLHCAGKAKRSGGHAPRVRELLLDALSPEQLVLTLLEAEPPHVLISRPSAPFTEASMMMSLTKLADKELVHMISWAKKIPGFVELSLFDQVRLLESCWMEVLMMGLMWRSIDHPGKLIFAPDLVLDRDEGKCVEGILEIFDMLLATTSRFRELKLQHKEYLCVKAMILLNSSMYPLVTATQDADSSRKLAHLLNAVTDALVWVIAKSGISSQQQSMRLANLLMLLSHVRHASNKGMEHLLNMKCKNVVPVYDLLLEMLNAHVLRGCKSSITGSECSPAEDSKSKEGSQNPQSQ
Chain of Androgen receptor (Homo sapiens) (P10275 whole entry, looked up): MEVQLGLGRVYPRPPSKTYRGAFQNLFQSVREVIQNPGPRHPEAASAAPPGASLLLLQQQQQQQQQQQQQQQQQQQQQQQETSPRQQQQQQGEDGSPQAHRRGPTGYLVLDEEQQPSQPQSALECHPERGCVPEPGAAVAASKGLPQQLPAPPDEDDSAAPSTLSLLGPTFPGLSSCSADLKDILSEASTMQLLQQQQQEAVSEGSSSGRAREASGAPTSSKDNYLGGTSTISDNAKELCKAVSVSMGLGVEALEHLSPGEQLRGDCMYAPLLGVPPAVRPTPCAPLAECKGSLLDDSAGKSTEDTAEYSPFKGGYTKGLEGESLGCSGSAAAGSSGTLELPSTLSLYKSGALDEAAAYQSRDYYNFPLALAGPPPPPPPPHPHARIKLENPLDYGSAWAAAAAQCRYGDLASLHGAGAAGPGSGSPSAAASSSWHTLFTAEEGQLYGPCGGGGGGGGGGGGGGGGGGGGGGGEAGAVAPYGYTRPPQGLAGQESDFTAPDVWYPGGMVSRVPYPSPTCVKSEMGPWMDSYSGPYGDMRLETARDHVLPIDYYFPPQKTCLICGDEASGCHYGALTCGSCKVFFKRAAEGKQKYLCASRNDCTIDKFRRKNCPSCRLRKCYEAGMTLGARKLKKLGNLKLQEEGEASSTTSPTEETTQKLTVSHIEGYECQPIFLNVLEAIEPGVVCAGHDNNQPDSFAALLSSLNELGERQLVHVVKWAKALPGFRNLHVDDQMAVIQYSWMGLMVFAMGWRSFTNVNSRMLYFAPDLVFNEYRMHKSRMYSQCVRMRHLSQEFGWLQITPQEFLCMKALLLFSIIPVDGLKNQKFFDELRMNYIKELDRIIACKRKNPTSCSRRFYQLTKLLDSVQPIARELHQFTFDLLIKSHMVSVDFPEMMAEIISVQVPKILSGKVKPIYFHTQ
Chain of Estrogen receptor (Homo sapiens) (P03372 whole entry, looked up): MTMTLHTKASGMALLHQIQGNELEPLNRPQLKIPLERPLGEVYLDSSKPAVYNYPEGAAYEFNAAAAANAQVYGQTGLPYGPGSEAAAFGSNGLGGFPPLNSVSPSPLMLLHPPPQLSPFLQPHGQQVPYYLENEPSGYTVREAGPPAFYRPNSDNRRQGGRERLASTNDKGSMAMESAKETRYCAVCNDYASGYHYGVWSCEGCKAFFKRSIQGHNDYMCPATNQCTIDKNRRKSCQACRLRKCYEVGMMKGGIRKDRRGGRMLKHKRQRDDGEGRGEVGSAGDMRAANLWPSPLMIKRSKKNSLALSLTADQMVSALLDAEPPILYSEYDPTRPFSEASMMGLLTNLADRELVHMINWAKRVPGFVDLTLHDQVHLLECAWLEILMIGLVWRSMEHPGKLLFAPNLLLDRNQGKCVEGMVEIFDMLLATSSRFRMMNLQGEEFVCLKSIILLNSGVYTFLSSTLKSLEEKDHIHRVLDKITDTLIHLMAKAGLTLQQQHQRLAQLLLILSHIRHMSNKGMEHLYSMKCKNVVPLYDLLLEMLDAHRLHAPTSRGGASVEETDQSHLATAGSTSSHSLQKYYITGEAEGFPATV

On to `N=C1N=C(N)c2ccccc21`, for which the Potency entry in [1], in assay [2], in assay [3], in assay [4], in assay [6] and in [7] was “inactive” throughout. Moreover, the Potency in assay [5] was 8.63 µM (active).

For the molecule `O=c1cccccc1O`, the Potency result in assay [1], in [8], in assay [3], in [9], in assay [4] and in [12] was “inactive” in each case. Moreover, the Potency result in assay [13], in [14] and in assay [7] was “inactive” throughout. The Potency in assay [10] is 55.5 µM (active); in assay [11], 62.3 µM (active); in assay [5], 24.8 µM (active). Besides, in [15], the molecule was called inactive.

For `O=C(Oc1ccccc1)c1ccccc1C(=O)Oc1ccccc1`, the Potency result in assay [1], in [8], in assay [3], in [9], in assay [11] and in assay [4] was “inactive” throughout. Also, the Potency entry in assay [17], in assay [6] and in assay [7] was “inactive” throughout. In addition, the Potency is 54.5 µM (active) in assay [16] and 48.6 µM (active) in [13].

On to `N#CC1(c2ccc(F)cc2)CCC(=O)CC1`, for which the Potency entry in assay [1], in assay [8], in assay [3], in assay [9], in assay [10] and in [11] was “inactive” in each case. For the same molecule, the Potency entry in [4], in [5], in assay [12], in assay [13], in [14] and in assay [18] was “inactive” each time. Further, the Potency entry in assay [17], in assay [6], in [7] and in [19] was “inactive” in each case. Also, the molecule was called inactive in assay [15].

Turning to `CCC(C)Nc1ccc(NC(C)CC)cc1` (stereo unspecified), the Potency in assay [1] is 9.88 µM (active); in assay [16], 1.57 µM (active); in [9] it was 24.8 µM (active); in assay [10], 11.1 µM (active); in assay [11], 19.7 µM (active); in assay [5], 3.93 µM (active). For the same molecule, the Potency in [14] is 24.8 µM (active); in [18] it was 3.93 µM (active); in assay [6], 5.55 µM (active). In addition, the Potency entry in assay [3], in assay [4], in [17] and in assay [7] was “inactive” in each case.

Regarding `CCCCCCCCCCCCCCCC[N+](C)(C)CCN(Cc1ccc(OC)cc1)c1ncccn1`, the Potency result in [1], in [8], in assay [20], in assay [3], in [4] and in [7] was “inactive” in each case. The Potency is 2.66 µM (active) in [5], 11.9 µM (active) in assay [18] and 13.3 µM (active) in assay [6]. Further, in assay [15], the outcome was inactive.

In the case of `CCCCCCCCCCn1cc[n+](CCCCCCCCCC)c1C`, the Potency is 68.7 µM (active) in assay [1]; 2.17 µM (active) in assay [16]; 3.86 µM (active) in assay [8]; 61.2 µM (active) in assay [9]; 27.3 µM (active) in assay [10]; 30.7 µM (active) in assay [11]. Moreover, the Potency in assay [5] was 0.077 µM (active); in assay [14], 24.4 µM (active); in assay [18], 30.7 µM (active); in assay [6], 27.3 µM (active); in assay [19] it was 54.5 µM (active). Besides, the Potency result in assay [3], in assay [4], in assay [17] and in [7] was “inactive” each time. In addition, the molecule was classed as inactive in assay [15].

`COc1cc(-c2nc(NC(=O)c3cc4cc(C)cc(C)c4n3CC(=O)O)sc2CCC2CCCCC2)c(OC)cc1Cl`: the Potency entry in [1], in assay [8], in assay [3], in [10], in assay [4] and in assay [12] was “inactive” throughout. Further, the Potency entry in [17] and in [7] was “inactive” throughout. Also, the Potency is 56 µM (active) in [16]; 25 µM (active) in [9]; 56 µM (active) in assay [14]; 19.9 µM (active) in assay [18]; 39.7 µM (active) in assay [6]. Further, the molecule was called inactive in [15].
